The record followed here is article PMC4552634, “A New Set of Chemical Starting Points with Plasmodium falciparum Transmission-Blocking Potential for Antimalarial Drug Discovery” (PLoS ONE, 2015).

The structures appear in SMILES notation. About 3,200 (25%) of roughly 13,000 compounds showed an effect of 50% or more. Some of the results follow.

This experiment has as its system P. falciparum stage V gametocytes. Further details: BacTiter-Glo ATP luminescence viability of purified stage V gametocytes in 384-well plates, per cent inhibition versus DMSO. The conditions noted are these: 48 h, 5 µM; inhibitor.
For `COc1ccc(S(=O)(=O)N2CCCC(C)C2)cc1N1CCN(C(=O)c2ccc([N+](=O)[O-])o2)CC1` (stereo not drawn) [TCMDC-124803], the “% Inhibition” value is 27.68%.
As for `Cc1cccc(NC(=O)NC2CCN(CCCCCNC(=O)/C=C/c3ccc(Cl)c(Cl)c3)CC2)c1` [TCMDC-135702], the “% Inhibition” value is -17.93%.
With `Cc1[nH]c(C)c(-c2ccc(-c3ccccc3Cl)nc2)c(=O)c1Br` [TCMDC-136157], the “% Inhibition” value is given as 75.71%.
`COc1ccc(Cc2nc3c(n2C(C)=O)SC(c2ccc(Cl)c(Cl)c2)=NN3C(C)=O)cc1` [TCMDC-125189]: the “% Inhibition” value is recorded as 18.21%.
Take `Oc1ccc2nc(NCCCc3ccccc3)nc(NCCCc3ccccc3)c2c1` [TCMDC-138382]: the “% Inhibition” value was 90.22%.
In the case of `COc1cc2nc(SCCCC#N)n(C3CCCCCC3)c(=N)c2cc1OC` [TCMDC-123768], the “% Inhibition” value was found to be 60.07%.
In the case of `CC(C)[C@H](NC(=O)c1ccc(O)c(-c2ccc(Cl)c(Cl)c2)c1)C(=O)NCCN1CCCC1` [TCMDC-140828], the “% Inhibition” value is 38.9%.
Take `OC[C@H](Nc1nc(C(Oc2ccccc2)c2ccccc2)nc2[nH]ncc12)c1ccccc1` (stereo partly drawn) [TCMDC-136552]: the “% Inhibition” value was determined as 43.31%.
For `Cc1cc(N(C)C)nc(Nc2ccc(NC(=O)c3cccc(F)c3)cc2)n1` [TCMDC-124724], the “% Inhibition” value is on record as 10.45%.
For the compound `COc1ccc2ccccc2c1CCCCN1CCN(CC(c2ccc(F)cc2)N2CCN(C3CCCC3)CC2)CC1` (stereo not drawn) [TCMDC-135865], the “% Inhibition” value was -18.03%.
Turning to `O=C(Nc1ccc(S(=O)(=O)N2CCOCC2)cc1)c1cc(-c2cc(Cl)ccc2O)n[nH]1` [TCMDC-125204], the “% Inhibition” value amounted to -22.77%.
`CN1CCN(CCCN(Cc2ccc(-c3cccc(CNCc4ccc5c(c4)OCO5)c3)cc2)C(=O)NC2CCCCC2)CC1` [TCMDC-140642]: the “% Inhibition” value is 56.14%.
For the compound `CCCCCN1CCCC(CNS(=O)(=O)c2ccc(C(=O)Nc3ccc(C(F)(F)F)cc3)cc2)C1` (stereo not drawn) [TCMDC-133679], the “% Inhibition” value came to -5.047%.
`Cc1noc(C)c1-c1ccc(C(=C2CCCCCCC2)c2ccc(O)cc2)cc1` [TCMDC-135872]: the “% Inhibition” value was -5.918%.
For `COc1ccc(NC(=O)c2ccc(Br)c(C)c2)cc1N1CCN(CCCCc2ccccc2)CC1` [TCMDC-139035], the “% Inhibition” value is given as -7.283%.
With `O=C(NCc1cccc(F)c1)Nc1cccc(-c2ccc(-c3nc4ccc(F)cc4[nH]3)cc2)c1` [TCMDC-133293], the “% Inhibition” value is reported as 6.951%.
Consider `O=C([C@H]1CCCCN1c1ccc([N+](=O)[O-])c2ccccc12)N1CCN(c2ncccn2)CC1` [TCMDC-135504], for which the “% Inhibition” value was -25.11%.
On to `CC(C)C(NC(=O)Cc1cccc2ccccc12)C(=O)Nc1cccc(C#N)c1` (stereo not drawn) [TCMDC-125329], for which the “% Inhibition” value was -6.888%.
For `COc1ccc(CCNCc2ccc3c(C)cc(N)nc3c2)cc1` [TCMDC-138096], the “% Inhibition” value is listed as 41.14%.
On to `COc1ccc(C(=O)NCc2ccc(N)nc2C)cc1Nc1ncc(-c2cccc(N(C)C)c2)cn1` [TCMDC-132420], for which the “% Inhibition” value was -21.32%.
As to `O=C(NC1CCC(CN2CCC(c3c[nH]c4ccccc34)CC2)CC1)c1cc(-c2ccc(F)cc2F)ccc1O` (stereo not drawn) [TCMDC-139894], the “% Inhibition” value amounted to -31.8%.
For the compound `CC(=O)Nc1ccc(CN2CCC(N(C)c3cc(NC(=O)c4ccc(F)cc4)ccn3)CC2)cc1` [TCMDC-134983], the “% Inhibition” value was -11.33%.
On to `COc1ccc(CNCCc2cccs2)cc1-c1ccc(OC)c(S(=O)(=O)NCCN2CCCC2)c1` [TCMDC-132476], for which the “% Inhibition” value worked out at 71.75%.
As for `CS(=O)(=O)c1ccc(-c2nc(NCC3CCCCC3)cc(C(F)(F)F)n2)cc1` [TCMDC-138597], the “% Inhibition” value is 3.227%.
Take `C=CCNS(=O)(=O)c1ccc(NC(=O)C(C)Oc2ccc([N+](=O)[O-])cc2)cc1` (stereo not drawn) [TCMDC-125123]: the “% Inhibition” value amounted to 69.95%.
Then `CCN1CCN(CC(O)CNC(=O)Nc2ccc(Cl)cc2)CC1` (stereo not drawn) [TCMDC-134634], with 26.07%; and `Fc1ccc2nc(Nc3nc(-c4ccccn4)cs3)sc2c1` [TCMDC-125540], with 71.85%; and `Cc1cccc(NC(=O)N(Cc2cc3cc(C)cc(C)c3[nH]c2=O)C2CC2)c1` [TCMDC-123651], with 4.214%.
In the case of `CN(Cc1ccc(C#N)cc1)C1CCN(c2cc(NC(=O)c3ccc(F)cc3)ccn2)CC1` [TCMDC-134978], the “% Inhibition” value is 9.957%.
Next, `COc1c(C2CCN(CCCCNC(=O)c3cc(-c4ccc(Cl)cc4)oc3C)CC2)ccc2c1CCCC2` [TCMDC-134696]: 7.674%; `O=C(Nc1cccc(N2CCC(NCc3cccnc3)CC2)c1)c1cccc(C(F)(F)F)c1` [TCMDC-124649]: -0.3933%.
On to `CCN(CC)CCOc1ccc(NC(=O)c2oc3ccccc3c2C=Cc2ccccc2)cc1` [TCMDC-132102], for which the “% Inhibition” value was determined as 24.22%.
`Fc1cc(Cl)ccc1Nc1ccnc2cc(-c3ccc(CN4CCCCC4)o3)ccc12` [TCMDC-138396]: the “% Inhibition” value was determined as 9.087%.
In the case of `CCCCCCN1CCC(NCc2ccc(C)cc2)CC1` [TCMDC-141667], the “% Inhibition” value turned out to be -37.31%.
As to `COc1cc(Nc2ccnc3ccc(C(F)(F)F)cc23)cc(OC)c1OC` [TCMDC-138471], the “% Inhibition” value is 8.096%.
In the case of `COCCCC1C(=O)OC2CCCC21` (stereo not drawn) [TCMDC-131981], the “% Inhibition” value is recorded as 9.495%.
As to `Cc1cc(-c2ccc(Cl)cc2)c2c(N)c(C(=O)Nc3ccc(F)cc3)sc2n1` [TCMDC-124117], the “% Inhibition” value came out at 40.98%.
As to `Cc1nn(C)cc1C(C)Nc1nncc(-c2ccc(C(F)(F)F)cc2)n1` (stereo not drawn) [TCMDC-124694], the “% Inhibition” value is given as -19.2%.
Then `N#Cc1ccc(N2CCN(C(=O)c3cccc(-c4noc(C(F)(F)F)n4)c3)CC2)nc1` [TCMDC-132424], with 8.571%.
Consider `COc1ccc2nc(-c3ccccc3)cc(NCCCNc3cc(-c4ccccc4)nc4ccc(OC)cc34)c2c1.Cl` [TCMDC-137734], for which the “% Inhibition” value turned out to be 124.9%.
Then `COc1ccc(CCN2CCC(CN(C)Cc3cnn(-c4ccccc4)c3)CC2)cc1` [TCMDC-124632], with -8.037%.
Next, `Cc1ccc(NC(=O)Cc2noc(CC3CCCN3C(=O)N[C@@H](C)c3ccccc3)n2)cc1` (stereo partly drawn) [TCMDC-134994]: 0.878%.
For the compound `Cc1cc(NCCc2ccccc2)nc(/N=C(\N)Nc2cccc(F)c2)n1` [TCMDC-138373], the “% Inhibition” value is reported as 55.97%.
Then `Cc1nnsc1C(=O)Nc1cccc(-c2cccc(-c3nc4ccc(F)cc4[nH]3)c2)c1` [TCMDC-137081], with 77.92%; and `CCCCCCCSc1ccc(CC(C)NCC(O)c2cccc(Cl)c2)cc1` (stereo not drawn) [TCMDC-131493], with 21.35%.
